Data on seven compounds can be found in PubChem BioAssay (EPA / NIEHS).

Experiment [1] can be described thus: ATG_CRE_CIS: Attagene CIS-FACTORIAL HepG2 Assay for human cAMP Responsive Element (CRE) binding protein 3 (AID 2282926). The settings on record: HepG2 CRE cis-reporter, Attagene multiplexed mRNA; actives raise or lower the signal. The method, boiled down:
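Multiplexed transcription-unit reporters transfected into HepG2; 24 h dosing; RT-PCR/capillary electrophoresis fluorescence read-out; bidirectional fit vs DMSO.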

Experiment [2] deals with CCAAT/enhancer-binding protein beta (Homo sapiens) (UniProt P17676). The experiment in a line: ATG_C_EBP_CIS: Attagene CIS-FACTORIAL HepG2 Assay for human CCAAT/Enhancer Binding Protein (C/EBP) beta (AID 2282927). Particulars: HepG2 Attagene cis-factorial transcription factor reporter; actives raise or lower the signal. The gist of the method: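 Endogenous C/EBPb-driven reporter transcripts measured in transfected human HepG2 cells at 24 h via RT-PCR and capillary electrophoresis of labelled fragments. Activity fitted in both directions relative to DMSO baseline.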
Chain of CCAAT/enhancer-binding protein beta (Homo sapiens) (P17676 whole entry, looked up, the tested form may be a part): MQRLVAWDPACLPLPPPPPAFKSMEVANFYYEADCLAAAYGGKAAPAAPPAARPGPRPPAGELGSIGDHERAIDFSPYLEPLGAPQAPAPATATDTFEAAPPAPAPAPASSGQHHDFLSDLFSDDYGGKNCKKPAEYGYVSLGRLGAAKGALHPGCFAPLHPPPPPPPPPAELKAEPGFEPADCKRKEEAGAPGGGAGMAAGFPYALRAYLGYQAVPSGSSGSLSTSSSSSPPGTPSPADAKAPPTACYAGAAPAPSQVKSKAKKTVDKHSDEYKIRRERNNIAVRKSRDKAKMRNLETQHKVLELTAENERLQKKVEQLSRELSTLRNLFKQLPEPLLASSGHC

Experiment [3] in a line: ATG_CMV_CIS: Attagene CIS-FACTORIAL HepG2 Assay for human CMV (Internal Marker) (AID 2282928).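 Also: endpoint acts as a background internal control marker rather than a target.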 Particulars: HepG2 CMV promoter reporter, transcription factor profiling; actives raise or lower the signal. The gist of the method:
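Cell system: HepG2, transiently transfected multiple reporter units under cis promoters. Exposure: 24 h. Detection: RT-PCR, FAM labeling, HpaI digestion, capillary electrophoresis. Analysis: bidirectional, DMSO baseline.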

The nature of experiment [4]: ATG_DR4_LXR_CIS: Attagene CIS-FACTORIAL HepG2 Assay for human Liver X Receptor (LXR), DR4 submotif (AID 2282929). The settings on record: HepG2 Attagene DR4 cis-reporter, mRNA transcription; actives raise or lower the signal. The gist of the method:
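Measures endogenous transcription factor activity via a DR4-driven reporter transcript in human HepG2 cells. Compounds incubated 24 h; mRNA quantified by RT-PCR and capillary electrophoresis, analysed as gain or loss of signal versus DMSO.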

Experiment [5] is described as follows: ATG_AP_1_CIS: Attagene CIS-FACTORIAL HepG2 Assay for human Activator Protein 1 (AP-1) (AID 2282931). Particulars: HepG2 Attagene cis-factorial AP-1 reporter mRNA; actives raise or lower the signal. The gist of the method: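 Bidirectional concentration-response fitting against DMSO controls. Underlying signal: reporter mRNA from cis-promoter constructs in transiently transfected HepG2, measured after 24 h by RT-PCR and capillary electrophoresis.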

The nature of experiment [6]: ATG_BRE_CIS: Attagene CIS-FACTORIAL HepG2 Assay for human Bone Morphogenetic Protein (BMP) Response Element (BRE) (AID 2282933). Particulars: HepG2 BMP response element reporter, Attagene transcription factor profiling; actives raise or lower the signal. The method, boiled down: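 Read-out: reporter mRNA induction quantified by RT-PCR and capillary electrophoresis after 24 h chemical exposure of transfected HepG2 cells. Endogenous factor activity on the BMP response element; gain or loss fitted against DMSO baseline.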

A short description of experiment [7]: ATG_E_Box_CIS: Attagene CIS-FACTORIAL HepG2 Assay for human Enhancer Box (E-box) (AID 2282936). Particulars: HepG2 E-box cis-reporter transcription, actives raise or lower the signal. The method, boiled down: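 Cells: HepG2 (human liver), transient MRTU transfection. Exposure 24 h. RNA → oligo(dT) RT → PCR → 6-FAM label → HpaI → CE. Activity fitted both directions relative to DMSO.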

Experiment [8] is described as follows: ATG_M_19_CIS: Attagene CIS-FACTORIAL HepG2 Assay for M19 Transcription Factor (Internal Marker) (AID 2282939). The settings on record: HepG2 Attagene CIS-FACTORIAL M19 internal marker reporter; actives raise or lower the signal. The gist of the method: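 Readout: fluorescent reporter-transcript fragments by capillary electrophoresis after RT-PCR. Human HepG2 liver cells carried transfected MRTU constructs reporting endogenous transcription-factor activity; exposure 24 h. Gain or loss of signal fitted relative to DMSO.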

A short description of experiment [9]: ATG_GATA_CIS: Attagene CIS-FACTORIAL HepG2 Assay for human GATA Binding Protein (AID 2282944). Particulars: HepG2 GATA cis-element reporter, Attagene multiplex mRNA; actives raise or lower the signal. The method, boiled down:
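Read-out: fluorescent reporter mRNA fragments resolved by capillary electrophoresis after RT-PCR. Human liver HepG2 cells carried transiently transfected cis-regulated reporter constructs; chemicals incubated 24 h; gain or loss of signal fitted relative to DMSO.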

Experiment [10] can be described thus: ATG_ISRE_CIS: Attagene CIS-FACTORIAL HepG2 Assay for human Interferon Regulatory Factor 1 (IRF1) binding to an Interferon-Stimulated Response Element (ISRE) (AID 2282948). The settings on record: HepG2 ISRE cis-reporter (Attagene), mRNA transcription readout; actives raise or lower the signal. The method, boiled down: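 Quantitation relies on labelled RT-PCR fragments separated by capillary electrophoresis. Human HepG2 cells bearing cis-promoter reporter constructs were treated 24 h; DMSO served as baseline for bidirectional fitting.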

Experiment [11] is described as follows: ATG_M_32_CIS: Attagene CIS-FACTORIAL HepG2 Assay for M32 Transcription Factor (Internal Marker) (AID 2282949).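 Also: background control marker of the multiplexed CIS panel rather than a real target.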 Particulars: HepG2 Attagene cis-factorial M32 reporter, mRNA; actives raise or lower the signal. The gist of the method: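 Fluorescent capillary electrophoresis peaks of HpaI-digested, FAM-labelled RT-PCR reporter products give the signal. Source: transiently transfected human liver HepG2 cells, 24 h after chemical dosing; bidirectional fitting against DMSO.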

The nature of experiment [12]: ATG_M_06_CIS: Attagene CIS-FACTORIAL HepG2 Assay for M06 Transcription Factor (Internal Marker) (AID 2282950). The settings on record: HepG2 Attagene CIS-FACTORIAL M06 internal marker reporter; actives raise or lower the signal. The gist of the method: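 Terse: HepG2, transient MRTU transfection (FuGene 6), 24 h dosing; total RNA, oligo(dT) RT, PCR, FAM label, HpaI cut, capillary electrophoresis; bidirectional fit vs DMSO baseline; background-control endpoint.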

Experiment [13] in a line: ATG_MRE_CIS: Attagene CIS-FACTORIAL HepG2 Assay for human Metal Responsive Element (MRE) (AID 2282954). Particulars: HepG2 MRE cis-reporter transcription, Attagene multiplex; actives raise or lower the signal. The method, boiled down: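 Transient MRTU transfection of HepG2 (FuGene 6); 24 h dosing; total RNA → oligo(dT) RT, PCR, 6-FAM primer extension, HpaI cut, CE. Bidirectional fit vs DMSO.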

The target of experiment [14] is Paired box protein Pax-6 (Homo sapiens) (UniProt P26367). Nature of the experiment: ATG_Pax6_CIS: Attagene CIS-FACTORIAL HepG2 Assay for human Paired Box 6 (PAX6) (AID 2282956). The settings on record: HepG2 CIS-FACTORIAL PAX6 reporter transcription, RNA readout; actives raise or lower the signal. The gist of the method: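 After twenty-four hours of chemical exposure, transfected HepG2 cells are harvested for RNA. Cis-promoter reporter transcripts are amplified, fluorescently labelled and sized by capillary electrophoresis, with gain and loss of signal scored against DMSO.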
Chain of Paired box protein Pax-6 (Homo sapiens) (P26367 whole entry, looked up): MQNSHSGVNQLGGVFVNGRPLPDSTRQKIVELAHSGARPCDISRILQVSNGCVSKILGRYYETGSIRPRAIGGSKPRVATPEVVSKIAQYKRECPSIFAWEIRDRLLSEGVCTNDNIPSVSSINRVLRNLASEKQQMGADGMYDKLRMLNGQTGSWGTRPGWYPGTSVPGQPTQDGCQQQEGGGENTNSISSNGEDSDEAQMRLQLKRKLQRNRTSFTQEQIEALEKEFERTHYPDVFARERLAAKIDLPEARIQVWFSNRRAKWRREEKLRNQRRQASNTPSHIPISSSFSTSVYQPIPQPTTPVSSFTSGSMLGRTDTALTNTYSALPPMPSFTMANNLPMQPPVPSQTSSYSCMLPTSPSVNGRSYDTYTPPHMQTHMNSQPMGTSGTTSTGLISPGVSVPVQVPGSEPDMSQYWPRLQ

Experiment [15] can be described thus: ATG_PXRE_CIS: Attagene CIS-FACTORIAL HepG2 Assay for human Pregnane X Receptor Element (PXRE) (AID 2282957). Particulars: HepG2 Attagene CIS-FACTORIAL PXRE reporter, mRNA; actives raise or lower the signal. The method, boiled down: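 Cells: HepG2, transiently transfected reporter units under cis promoter control. Exposure: 24 h. Detection: reporter mRNA via RT-PCR/CE fluorescence; bidirectional fitting, DMSO-referenced.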

Experiment [16] can be described thus: ATG_Sox_CIS: Attagene CIS-FACTORIAL HepG2 Assay for human SRY-box transcription factor (SOX) (AID 2282960). Particulars: HepG2 Attagene cis-factorial SOX reporter, mRNA; actives raise or lower the signal. The gist of the method:
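After 24 h of chemical treatment, transfected HepG2 reporter cells are lysed for total RNA. Transcript levels come from RT-PCR with labelled primer extension and capillary electrophoresis, analysed bidirectionally versus DMSO.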

The target of experiment [17] is Transcription factor Sp1 (Homo sapiens) (UniProt P08047). The experiment in a line: ATG_Sp1_CIS: Attagene CIS-FACTORIAL HepG2 Assay for human Specificity Protein 1 (Sp1) (AID 2282961). Particulars: HepG2 Sp1 cis-reporter transcription, actives raise or lower the signal. The gist of the method:
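Sp1-driven reporter mRNA, read as capillary electrophoresis fluorescence after RT-PCR, in transiently transfected HepG2 cells dosed for 24 h; signal change in either direction relative to DMSO.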

Experiment [18] in a line: ATG_TA_CIS: Attagene CIS-FACTORIAL HepG2 Assay for human TA Basal Promoter (AID 2282964). The settings on record: HepG2 Attagene CIS-factorial TA basal promoter reporter; actives raise or lower the signal. The gist of the method:
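Transfected HepG2, 24 h compound exposure; RNA → RT-PCR → FAM primer extension → HpaI cut → CE fluorescence. Gain/loss-of-signal fitted against DMSO negative control. Background-control readout.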

Experiment [19] is described as follows: ATG_TCF_b_cat_CIS: Attagene CIS-FACTORIAL HepG2 Assay for human T-Cell-Factor with beta-catenin (TCF/b-cat) (AID 2282965). Particulars: HepG2 TCF/beta-catenin cis-reporter transcription, actives raise or lower the signal. The gist of the method:
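Endogenous TCF/LEF activity read as reporter transcript level via RT-PCR and capillary electrophoresis fluorescence in transfected HepG2, 24 h exposure; gain or loss of signal fitted against DMSO controls.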

Experiment [20] in a line: ATG_TAL_CIS: Attagene CIS-FACTORIAL HepG2 Assay for human TAL Basal Promoter (AID 2282966).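 Also: background control endpoint measuring basal TAL promoter reporter mRNA not a specific factor.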 Particulars: HepG2 Attagene cis-factorial TAL promoter reporter; actives raise or lower the signal. The gist of the method: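 RT-PCR plus capillary electrophoresis quantifies reporter mRNA induction in transiently transfected HepG2 cells after 24 h chemical treatment. DMSO serves as negative control and baseline for bidirectional fitting.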

Each structure is given as a SMILES string. The source made the active and inactive calls. The calls were made as follows: active = hit-call score of the fitted dose curve at least 0.9, where 1 is the maximum; inactive = score below 0.9.

Chain of Transcription factor Sp1 (Homo sapiens) (P08047 whole entry, looked up): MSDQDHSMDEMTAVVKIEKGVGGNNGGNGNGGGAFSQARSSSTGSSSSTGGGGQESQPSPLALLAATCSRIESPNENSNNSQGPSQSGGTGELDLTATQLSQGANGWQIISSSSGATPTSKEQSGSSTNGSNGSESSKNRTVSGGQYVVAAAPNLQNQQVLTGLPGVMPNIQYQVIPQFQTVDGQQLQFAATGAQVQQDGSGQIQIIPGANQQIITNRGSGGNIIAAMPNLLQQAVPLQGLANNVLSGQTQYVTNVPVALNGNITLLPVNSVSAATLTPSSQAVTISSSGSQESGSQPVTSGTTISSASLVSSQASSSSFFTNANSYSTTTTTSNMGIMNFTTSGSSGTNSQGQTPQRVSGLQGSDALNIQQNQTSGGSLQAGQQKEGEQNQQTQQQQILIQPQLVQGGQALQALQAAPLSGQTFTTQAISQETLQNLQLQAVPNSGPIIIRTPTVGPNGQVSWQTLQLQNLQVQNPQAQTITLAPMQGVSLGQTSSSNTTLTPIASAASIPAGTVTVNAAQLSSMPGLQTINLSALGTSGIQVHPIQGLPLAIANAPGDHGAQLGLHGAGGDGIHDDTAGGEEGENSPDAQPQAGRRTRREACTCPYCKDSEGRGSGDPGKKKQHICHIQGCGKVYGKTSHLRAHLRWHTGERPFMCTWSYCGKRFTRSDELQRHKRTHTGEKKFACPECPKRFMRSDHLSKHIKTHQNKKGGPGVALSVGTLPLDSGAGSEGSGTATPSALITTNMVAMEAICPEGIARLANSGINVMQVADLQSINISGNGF

Consider `Cc1ccccc1S(N)(=O)=O`, for which the result in experiment [1], in [2], in [3], in experiment [4], in experiment [5] and in experiment [6] was inactive. The result in [7], in experiment [8], in experiment [9], in experiment [10], in experiment [11] and in experiment [12] was inactive. For the same compound, the call in [13], in [14], in experiment [15], in [16], in experiment [17] and in experiment [18] was inactive. Also, the call in [19] and in experiment [20] was inactive.
With `CCCCCCCCCCCCCC`, the result in experiment [1], in experiment [2], in experiment [3], in [4], in [5] and in experiment [6] was inactive. Also, the outcome in [7], in [8], in experiment [9], in experiment [10], in experiment [11] and in [12] was inactive. In addition, the compound was classed as inactive in [13], in experiment [14], in experiment [15], in experiment [16], in experiment [17] and in [18]. Further, the compound was classed as inactive in [19] and in experiment [20].
With `CC(C)=CCOC(=O)c1ccccc1`, the result in experiment [1], in [2], in experiment [3], in experiment [4], in experiment [5] and in experiment [6] was inactive. The outcome in [7], in [8], in [9], in [10], in experiment [11] and in experiment [12] was inactive. Also, the result in [13], in experiment [14], in [15], in [16], in [17] and in [18] was inactive. Besides, the compound was classed as inactive in experiment [19] and in [20].
Consider `CC(C)(Oc1ccc(Cl)cc1)C(=O)O`, for which the compound was classed as inactive in experiment [1], in experiment [2], in experiment [3], in [4], in experiment [5] and in experiment [6]. In addition, the outcome in experiment [7], in experiment [8], in experiment [9], in experiment [10], in experiment [11] and in experiment [12] was inactive. Also, the compound was called inactive in experiment [13], in experiment [14], in experiment [15], in experiment [16], in experiment [17] and in experiment [18]. For the same compound, the outcome in [19] and in [20] was inactive.
For the compound `O=C(O)c1cc(Cl)cc(Cl)c1O`, the compound was called inactive in experiment [1], in experiment [2], in [3], in [4], in experiment [5] and in experiment [6]. Further, the outcome in experiment [7], in experiment [8], in experiment [9], in [10], in experiment [11] and in [12] was inactive. Moreover, the compound was classed as inactive in [13], in experiment [14], in [16], in experiment [17], in experiment [18] and in [19]. For the same compound, the compound was classed as inactive in experiment [20]. In experiment [15], the AC50 (usually the midpoint of the concentration-response curve, whichever way the signal moves) is 68.7 µM (active).
As for `[O-][n+]1ccc(Cl)cc1`, the call in [1], in [2], in experiment [3], in experiment [4], in experiment [5] and in experiment [6] was inactive. For the same compound, the outcome in experiment [7], in [8], in experiment [9], in experiment [10], in experiment [11] and in experiment [12] was inactive. Moreover, the compound was classed as inactive in experiment [13], in experiment [14], in experiment [15], in [16], in [17] and in experiment [18]. Moreover, the result in experiment [19] and in experiment [20] was inactive.
Consider `CC1=C(CC=O)C(C)(C)CCC1`, for which the result in experiment [1], in [2], in experiment [3], in [4], in [5] and in experiment [6] was inactive. Moreover, the outcome in experiment [7], in experiment [8], in experiment [9], in [10], in experiment [11] and in [12] was inactive. Also, the compound was classed as inactive in experiment [13], in experiment [14], in experiment [16], in experiment [17], in experiment [18] and in [19]. Besides, the compound was called inactive in experiment [20]. In [15], the half-maximal activity concentration (AC50) was 0.734 µM (active).
